Results taken from the supplement of paper PMC7156485.
± gives the standard deviation of the averaged measurements.

The compounds below were run on TDF (assay: cell number relative to DMSO (% of DMSO); higher = more cells (less growth inhibition / toxicity)). Conditions: concentration: 10 µM; 24 h.
Procedure, shortened: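 In 384-well plates holding 800 HCC1569 or TDF cells per well in RPMI with 10% FBS, compounds were tested at 10 µM for 24 h at 37 °C in triplicate. Fixation used 3.7% formaldehyde. Staining used a rabbit anti-H1.0 antibody with an AlexaFluor 647 secondary, plus DAPI. Each value, H1.0 nuclear intensity or cell number, is a median of replicates shown as percent of the plate control, and HCC1569 values were smoothed for positional effects.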
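Note: TDF denotes transformed human dermal fibroblasts of mesenchymal origin.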

SMILES	cell number
c1ccc(-c2[nH]ncc2-c2ccnc3ccccc23)nc1	107
COc1cc2c3cc1Oc1c(OC)c(OC)cc4c1C(Cc1ccc(O)c(c1)Oc1ccc(cc1)CC3N(C)CC2)N(C)CC4.Cl.Cl (centres undefined)	92.2
COc1cc2nc(N3CCN(C(=O)C4CCCO4)CC3)nc(N)c2cc1OC (centres undefined) [Terazosin]	87.9
CC(COc1ccccc1)N(CCCl)Cc1ccccc1.Cl (centres undefined) [Phenoxybenzamine.HCl]	103
CC1(C)CC(=O)C2=C(C1)NC(=S)NC2c1cccc(O)c1 (centres undefined)	9.81
COc1ccc2c(c1)CC[C@@H]1[C@@H]2CC[C@]2(C)[C@@H](NCCCCCCN3C(=O)C=CC3=O)CC[C@@H]12.O	109
CC(C=CC1=C(C)CCCC1(C)C)=CC=CC(C)=CC(=O)O [Retinoic Acid]	109 ± 5.1
O=S(=O)(c1cccc2cnccc12)N1CCCNCC1	102
CCCCS(=N)(=O)CCC(N)C(=O)O (racemic) [DL-Buthionine-[S,R]-sulfoximine]	102
CCN(CC)CCCC(C)Nc1c2ccc(Cl)cc2nc2ccc(OC)cc12 (centres undefined) [Quinacrine]	39.5
O=C1NC(=O)C(=Cc2ccc(-c3ccc(F)cc3O)o2)S1	104
COc1ccccc1N1CCN(CCCNc2cc(=O)n(C)c(=O)n2C)CC1.Cl [Urapidil hydrochloride]	102
NC(=O)c1ccc2[nH]ccc2c1	97.1
CCCCCC(O)C=CC1C(O)CC(=O)C1CC=CCCCC(=O)O (centres undefined) [Prostaglandin E2]	102 ± 6.3
C[C@H](N[C@@H](CCc1ccccc1)C(=O)O)C(=O)N1CCC[C@H]1C(=O)O.O.O	94.9
CCCCCC=CCC=CC=CC=CC(SCC(N)C(=O)NCC(=O)O)C(O)CCCC(=O)O (centres undefined) [Leukotriene D4]	99.8
Oc1ccc(Cn2cc[nH]c2=S)cc1 [1-(4-Hydroxybenzyl)imidazole-2-thiol]	101

SMILES	cell number
CS(=O)(=O)O.O=C1Nc2ccc(-c3cccnc3)cc2C1=Cc1ccc[nH]1 [JAK3 Inhibitor VI]	47.7
CCCCCCCCCCCCCCSCC(=O)O [Tetradecylthioacetic acid]	107
OCCOc1ccc(/C(=C(/CCCl)c2ccccc2)c2ccccc2)cc1 [2-{4-[(1Z)-4-chloro-1,2-diphenyl-1-butenyl]phenoxy}ethanol]	96.7
CCCc1cc(=O)oc2c(C(=O)N3CCCc4ccccc43)c(OC)cc(OC)c12	46.1
COC(C(=O)C(O)C(C)O)C1Cc2cc3cc(OC4CC(OC5CC(O)C(O)C(C)O5)C(O)C(C)O4)c(C)c(O)c3c(O)c2C(=O)C1OC1CC(OC2CC(OC3CC(C)(O)C(O)C(C)O3)C(O)C(C)O2)C(O)C(C)O1 (centres undefined) [Mithramycin A]	29.9
C=C(C)C1CC=C(C(=O)O)CC1 (centres undefined) [Perillic acid]	98.7
COc1cc2ncc(-c3ccccc3)nc2cc1OC [Tyrphostin AG 1296]	106
O=C1NC(=O)C(=Cc2ccc3c(c2)OC(F)(F)O3)S1 [PI 3-KbInhibitor II]	96.8
CCCCCC=CCC=CCC(O)C=CC=CCCCC(=O)O (centres undefined)	90.4
Cl.O.O.c1ccc2c(c1)CN1CCCC1=N2 [Desoxypeganine]	109
CCN(CC)C(=O)c1ccc(Nc2nc(OCC3CCCCC3)c3[nH]cnc3n2)cc1 [Cdk2 Inhibitor IV,                 NU6140]	51.1
COC(=O)C1=C(C)NC(C)=C(C(=O)OC)C1c1ccccc1[N+](=O)[O-] [Nifedipine]	102 ± 7
Cc1cc(=O)oc2cc(O)ccc12 [4-Methylumbelliferone]	103
C=CC1CN2CCC1CC2C(O)c1ccnc2ccc(OC)cc12.C=CC1CN2CCC1CC2C(O)c1ccnc2ccc(OC)cc12.O=S(=O)(O)O (centres undefined) [Quinidine sulfate]	99.9
O=C(O)CCc1nc(-c2ccccc2)c(-c2ccccc2)o1 [Oxaprozin]	101
O=C(O)CP(=O)(O)O [Phosphonoacetic acid]	109
COc1cc(C(=O)c2ccc3ncccc3c2)cc(OC)c1OC [quinolin-6-yl(3,4,5-trimethoxyphenyl)methanone]	8.78
